Measured values reported in PubChem BioAssay (Tox21).
Inconclusive results are not listed. Entries that show only a call come without a potency. The source made the active and inactive calls. The call rests on the fitted dose curve.

Assay: qHTS assay for small molecule disruptors of the mitochondrial membrane potential - cell viability (AID 720634);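 further: human HepG2 liver cancer cells; nearly all actives have a fitted effect of over 20% in size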
Settings: HepG2 viability, ATP luminescence (CellTiter-Glo), 1 h; series mostly up to 83.2 µM
Source text: U.S. Tox21 Program National Center for Advancing Translational Sciences [NCATS] NIH Chemical Genomics Center [NCGC] U.S. Environmental Protection Agency [EPA] National Institutes of Environmental Health Sciences [NIEHS] National Toxicology Program [NTP] U.S. Food and Drug Administration [FDA] Tox21 Assay Overview: Mitochondrial membrane potential (MMP), one of the parameters for mitochondrial function, is generated by mitochondrial electron transport chain that creates an electrochemical gradient by a series of redox reactions. This gradient drives the synthesis of ATP, a crucial molecule for various cellular processes. Measuring MMP in living cells is commonly used to assess the effect of chemicals on mitochondrial function; decreases in MMP can be detected using lipophilic cationic fluorescent dyes. […] The dye accumulates in the mitochondria of healthy cells as aggregates, with red fluorescence. The mitochondrial potential decreases and the dye could not accumulate in the mitochondria and remains in the cytoplasm in monomers, with green fluorescence. In addition to the mitochondrial potential assay, these cells were also used to test the cytotoxicity by determining the cell viability in the culture based on the quantitation of ATP present. The cytotoxicity was measured in the same assay well of MMP assay.
Tox21 Assay Protocol Summary: 2,000 HepG2 cells in 5 uL/well were dispensed into black, clear-bottom 1536-well plates using a Multidrop Combi (Thermo Scientific) dispenser. The assay plates were incubated for an overnight at 37 C to allow cells to attach to the wells, followed by the transfer of 23 nL compound or DMSO vehicle by a pin tool (Kalypsys). The plates were incubated for 1 hr at 37 C and 5% CO2, followed by the addition of 5 uL of 2X m-MPI dye into each well using Flying Reagent Dispenser (Aurora Discovery) and then CellTiter-Glo reagent was added at 4 uL/well and incubated 30 min at room temperature. Then luminescence intensity was quantified on a ViewLux CCD-based plate reader.

| SMILES | Potency |
| --- | --- |
| C=C(C)[C@H]1CC=C(C)C(=O)C1 | inactive |
| OC1C(O)C(O)C(O)C(O)C1O (stereo not given) | inactive |
| CCNc1ccccc1 | inactive |
| C=CC(=O)OCCC(=O)O | inactive |
| O=C(O)Cn1c(=O)n(Cc2ccc(Br)cc2F)c(=O)c2ccc(Cl)cc21 | inactive |
| O=C1CCCC1 | inactive |
| O=S(=O)(O)c1ccc(N=Nc2c(O)ccc3cc(S(=O)(=O)O)ccc23)cc1 | inactive |
| CC(=O)OCc1ccco1 | inactive |
| CCOC(=O)n1ccn(C)c1=S | inactive |
| CC(O)CC(C)(C)O (stereo not given) | inactive |
| COc1ccc(CCC(C)=O)cc1 | inactive |
| COc1ccc(C)cc1N | inactive |
| O=C(O)CCCCCCCCC(=O)O | inactive |
| O=c1[nH]cnc2[nH]ncc12 | inactive |
| CC1(C)NC(=O)NC1=O | inactive |
| Cc1ccc([N+](=O)[O-])cc1S(=O)(=O)O | inactive |
| OCc1cccc(Oc2ccccc2)c1 | inactive |
| COc1ccc(N)c(C)c1 | inactive |
| Nc1ccc(Cl)c(N)c1 | inactive |
| CC(=O)OCc1ccccc1 | inactive |

| SMILES | Potency |
| --- | --- |
| CCc1ccccc1CC | inactive |
| CC(CCl)OP(=O)(OC(C)CCl)OC(C)CCl (stereo not given) | inactive |
| NCCN1CCNCC1 | inactive |
| CCNc1cccc(C)c1 | inactive |
| CC(C)CC(=O)CC(C)CC(C)C (stereo not given) | inactive |
| CC(C)(Oc1ccc(CCNC(=O)c2ccc(Cl)cc2)cc1)C(=O)O | inactive |
| CCCCOC(=O)c1ccc(N)cc1 | inactive |
| c1ccc2c(c1)Cc1ccccc1-2 | inactive |
| CCO[Si](CCC#N)(OCC)OCC | inactive |
| CC(C)CCCCCCCOC(=O)CCCCC(=O)OCCCCCCCC(C)C | inactive |
| C=CCc1ccc(OC)c(OC)c1 | inactive |
| CNC(=O)Oc1ccc2c(c1)[C@]1(C)CCN(C)[C@@H]1N2C | inactive |
| CC(CCO)CC(C)(C)C (stereo not given) | inactive |
| CCCCCCCCCCO | inactive |
| Clc1ccccn1 | inactive |
| C=CC(C)CCCC(C)(C)O (stereo not given) | inactive |
| CC(=O)OC1CC(C)OC(C)O1 (stereo not given) | inactive |
| O=C(O)c1ccc(C(=O)O)c(C(=O)O)c1 | inactive |
| CCOCCOCCOCCO | inactive |
| CCCCCC(=O)O | inactive |
